# Test results as given in paper PMC4336329 (PLoS ONE, 2015).
# Among all 310,000 compounds or so, about 2,200 (0.71%) showed an effect of 50% or more. The effect is printed as a negative number. The list comes from a sample in which strong results are over-represented; it also holds similar structures and randomly drawn compounds.
# Target: human ether-à-go-go-related gene (hERG) potassium channel (human, UniProt Q12809)
# Assay: primary screen, population patch clamp on CHO cells stably expressing hERG; higher = less effect of the substance
# human ether-à-go-go-related gene (hERG) potassium channel, sequence (Q12809 whole entry, looked up): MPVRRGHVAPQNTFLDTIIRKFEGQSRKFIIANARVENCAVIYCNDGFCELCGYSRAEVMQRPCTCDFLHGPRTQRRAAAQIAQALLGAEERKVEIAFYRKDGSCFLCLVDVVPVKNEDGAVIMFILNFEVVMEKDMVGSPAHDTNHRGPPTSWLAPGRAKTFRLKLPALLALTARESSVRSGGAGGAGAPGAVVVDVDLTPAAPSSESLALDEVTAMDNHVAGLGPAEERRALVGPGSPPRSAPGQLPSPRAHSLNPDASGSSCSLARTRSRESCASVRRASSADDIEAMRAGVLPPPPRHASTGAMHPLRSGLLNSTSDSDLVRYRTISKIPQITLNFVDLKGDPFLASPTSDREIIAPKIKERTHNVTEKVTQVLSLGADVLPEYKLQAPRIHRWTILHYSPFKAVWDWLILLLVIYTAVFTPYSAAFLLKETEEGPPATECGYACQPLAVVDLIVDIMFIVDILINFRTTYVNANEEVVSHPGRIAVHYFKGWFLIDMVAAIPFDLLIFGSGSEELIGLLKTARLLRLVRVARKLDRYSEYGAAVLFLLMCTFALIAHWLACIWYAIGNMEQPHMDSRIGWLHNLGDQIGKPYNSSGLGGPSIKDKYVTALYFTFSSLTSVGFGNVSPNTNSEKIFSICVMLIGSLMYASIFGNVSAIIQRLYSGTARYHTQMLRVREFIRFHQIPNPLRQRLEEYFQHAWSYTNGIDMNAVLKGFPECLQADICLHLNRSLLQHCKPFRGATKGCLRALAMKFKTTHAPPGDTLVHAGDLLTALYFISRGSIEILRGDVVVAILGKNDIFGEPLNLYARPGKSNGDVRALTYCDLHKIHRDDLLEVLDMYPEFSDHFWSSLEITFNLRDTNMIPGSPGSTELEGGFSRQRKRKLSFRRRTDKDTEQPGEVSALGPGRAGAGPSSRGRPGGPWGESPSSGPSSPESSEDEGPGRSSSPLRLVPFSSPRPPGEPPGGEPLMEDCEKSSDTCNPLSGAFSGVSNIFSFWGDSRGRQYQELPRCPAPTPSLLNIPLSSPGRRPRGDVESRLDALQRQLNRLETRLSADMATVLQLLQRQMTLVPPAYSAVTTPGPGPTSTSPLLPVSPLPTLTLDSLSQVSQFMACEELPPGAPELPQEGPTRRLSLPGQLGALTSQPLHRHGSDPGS
row,Structure (SMILES),"hERG current change (%, negative = inhibition) at 1uM"
1,Fc1cccc(Cc2noc(CN3CCSCC3)n2)c1,17.3%
2,Cc1ccc(S(=O)(=O)N2CCN(c3ccccc3)CC2)cc1C(N)=O,-52%
3,COc1ccccc1N1CCN(CC(O)COCc2cccs2)CC1.Cl (stereo not shown),0.795%
4,COc1ccc2oc(=O)cc(CN3CCOCC3)c2c1,10.4%
5,O=C(Cn1nnc(-c2ccccc2-n2cnnn2)n1)c1ccccc1,5.12%
6,CCn1cc(C(=O)NCc2ccco2)c2cc(OC)c(OC)cc2c1=O,-8.54%
7,CCOc1cccc2sc(N(CCCN(C)C)C(=O)c3ccc(S(=O)(=O)N(C)Cc4ccccc4)cc3)nc12.Cl,-1.82%
8,N=c1c(C(=O)NC2CCCCC2)cc2c(=O)n3ccccc3nc2n1CCc1ccccc1,-88.1%
9,O=c1c2ccccc2cnn1Cc1nnc(-c2cccs2)o1,13.7%
10,Cc1ccc(-n2c(SCC3CNC(=O)O3)nnc2-c2ccccc2)cc1C (stereo not shown),0.305%
11,C=CCNc1nc(N2CCCC2)nc2ccccc12,-66%
12,CCOCCCn1c(=NC(=O)c2cccnc2)c(C(=O)OCC)cc2c(=O)n3ccccc3nc21,-67.8%
13,O=C(COC(=O)C1CCN(C(=O)c2ccc(Cl)cc2)CC1)Nc1ccccc1F,-11.5%
14,O=C(/C=C/c1ccc(S(=O)(=O)NCc2ccco2)cc1)N1CCN(c2ccccc2)CC1,5.15%
15,Cn1c(=NC(=O)C2CC2)sc2cccc(F)c21,1.19%
16,CCN(CC)C(=O)C1CCN(S(=O)(=O)c2ccc3oc4ccccc4c3c2)CC1,16.7%
17,C/C(CC(=O)NCc1ccco1)=N\NC(=O)C(c1ccccc1)c1ccccc1,6.69%
18,CCOC(=O)C1(CCc2ccccc2)CCN(Cc2cccc3nccnc23)CC1,-19.3%
19,CC1CCCCN1CC(O)COc1ccc(OCC(O)CN2CCCCC2C)cc1 (stereo not shown),13.5%
20,COC(=O)c1ccc(CN2CCN(CCCc3ccccc3)C(CCO)C2)cc1 (stereo not shown),-29.1%
21,Cl.c1ccc2c(NCC3CCCO3)nc(N3CCCCC3)nc2c1 (stereo not shown),-49.3%
22,CCN(CC)CCCN(C(=O)c1ccco1)c1nc(-c2ccc(C)cc2)cs1.Cl,-90.2%
23,CCOCCCn1c(=NC(C)=O)c(C(=O)OCC)cc2c(=O)n3ccccc3nc21,-4.7%

row,Structure (SMILES),"hERG current change (%, negative = inhibition) at 1uM"
1,O=C(Cc1cccs1)Nc1nnc(SCc2cccc3ccccc23)s1,-3.03%
2,CCN(CC(=O)Nc1ccc(C(=O)OC)cc1)C1CCCCC1,16.3%
3,N#Cc1cnn2c(-c3cccc(C(F)(F)F)c3)ccnc12,1.86%
4,COC(=O)c1c(NC(=O)CN2C(=O)C(=O)N(CC(C)C)C2=O)sc(C)c1C,9.77%
5,Cc1ccc(CNC(=O)COc2ccc3c(c2)CCC3)cc1,-2.48%
6,CNc1cccc2c1C(=O)c1ccccc1C2=O,5.62%
7,Cc1cc(C)n2nc(SCc3ccc(C#N)cc3)nc2n1,6.64%
8,O=C(CN1CCN(S(=O)(=O)N2CCCCCC2)CC1)Nc1ccc(F)cc1,-75.1%
9,O=C(CNC(=O)c1ccc(Cl)cc1)OCC(=O)c1ccccc1,-0.984%
10,CCOC(=O)C1(CC2CC2)CCN(Cc2cn(C)c3ccccc23)CC1,12.2%
11,NNC(=O)c1ccc(-c2ccccc2F)cc1,14.8%
12,O=C(NC1CCCCCC1)c1cc(=O)[nH]c2ccc(S(=O)(=O)N3CCOCC3)cc12,1.03%
13,Cc1ccc(Nc2nc(N)nc(CN3CCN(C(=O)c4ccco4)CC3)n2)cc1Cl,-54.1%
14,COC(=O)c1ccc(NC(=S)NC(=O)c2cc(-c3ccccc3)nc3ccccc23)cc1,9.36%
15,O=C(NCc1ccncc1)C(=O)NCC(c1ccco1)N1CCN(c2ccccc2)CC1 (stereo not shown),3.03%
16,O=C(CCC1CCCCC1)NCCN1C2=NC[C@H](Cc3ccc(O)cc3)N2C[C@H]1Cc1ccc(O)cc1,12.5%
17,O=C(O)CCn1cc(C=C2C(=O)NC(=O)NC2=O)c(-c2cc3ccccc3oc2=O)n1,20.6%
18,CCN1CCN(P2(=O)C=C(c3ccccc3)OC(c3ccccc3)=C2)CC1,-86.5%
19,Clc1ccc2nc(C3CCN(Cc4ccccc4)CC3)[nH]c2c1,-73.7%
20,COc1ccc(N/C(N)=N/c2nc(C)cc(C)n2)c(OC)c1,-2.86%
21,COc1ccc(C(=O)N/C(=C\c2ccco2)C(=O)NCCCn2ccnc2)cc1,-0.883%
22,O=C(CCCN1C(=O)/C(=C/c2ccccc2Cl)SC1=S)Nc1ccccn1,4.44%
23,O=C(NC1CC2CCCC(C1)N2Cc1cccs1)c1ccc([N+](=O)[O-])cc1 (stereo not shown),-78.6%

row,Structure (SMILES),"hERG current change (%, negative = inhibition) at 1uM"
1,Br.CCn1c2c(c(=N)c3ccccc31)CCC2,12%
2,O=C(CCNS(=O)(=O)c1ccccc1F)N1CCN(Cc2ccccc2)CC1,8.79%
3,Cc1ccc2c(CN3CC(C)CC(C)C3)cc(=O)oc2c1C (stereo not shown),9.29%
4,Cc1c2ccccc2nc2c(F)c(N(C)C)c(F)c(F)c12,19.7%
5,CCC(C(=O)N1CCN(Cc2ccc3c(c2)OCO3)CC1)n1c(=O)[nH]c2ccccc2c1=O (stereo not shown),-8.55%
6,C=CCNC(=O)c1c(Cl)cccc1Cl,6.34%
7,COc1cc2c(cc1OC)CN(S(C)(=O)=O)CC2,16.5%
8,COc1ccc(C(=O)C2CCCN(Cc3c(O)cccc3OC)C2)cc1OC (stereo not shown),-7.05%
9,CCN(CC)c1ccc(NC(=O)CN2CCN(CC(=O)Nc3ccc(F)cc3)CC2)cc1,-84.5%
10,COc1ccc(Cc2noc(CN3CCCC(C(=O)c4cccs4)C3)n2)cc1OC (stereo not shown),9.47%
11,CC(=O)Nc1ccc(-n2c(C)ccc2C)cc1,12.9%
12,CCOc1ccc(NC(=S)N2CCC(NC(=O)c3ccccc3)CC2)cc1,-3.48%
13,CN1CCN(CC(=O)Nc2ccc(Cl)cc2C(=O)c2ccccc2)CC1,-83.3%
14,COc1ccc(CN2CCNC(=O)C2CC(=O)NCCc2nc(C)c3c(n2)CCC3)cc1C (stereo not shown),32.9%
15,Cc1cccc(CN2C[C@]34C=C[C@@H](C[C@@H]3S2(=O)=O)O4)c1,10.3%
16,CC1CCCN(C(=O)Cn2nnc(-c3ccc(S(C)(=O)=O)cc3)n2)C1 (stereo not shown),21.2%
17,Cc1ccc(CN2CCN(Cc3cccn3-c3ccccn3)CC2CCO)cc1 (stereo not shown),-82.4%
18,CCc1ccc(N2C(=O)CC(N3CCN(Cc4ccc5c(c4)OCO5)CC3)C2=O)cc1 (stereo not shown),-1.13%
19,O=C(c1ccccc1)C1CCN(CC(=O)N2CCN(c3ccccc3)CC2)CC1,10.9%
20,COc1ccc(C(=O)NCCc2cccc(Cl)c2)cc1OC1CCN(C(C)=O)CC1,-6.31%
21,Cc1cccc(C)c1NC(=O)c1c[nH]c2ccccc12,11.7%
22,O=C1CCCN1CCCNS(=O)(=O)c1ccc(F)c(F)c1,13.5%
23,COc1ccc(OC)c(CN2CCC(Cc3ccccc3)CC2)c1.O=C(O)C(=O)O,-61.9%

row,Structure (SMILES),"hERG current change (%, negative = inhibition) at 1uM"
1,O=C(NCCO)/C(=C\c1cccc([N+](=O)[O-])c1)NC(=O)c1ccco1,8.45%
2,CNc1ccc(/C=C/C(=O)c2cccc3ccccc23)cc1[N+](=O)[O-],7.91%
3,COc1ccc(OCC(=O)Nc2ccc3c(c2)nc(CCN2CCC(C)CC2)n3C)cc1,-46.3%
4,CCN(CC)CCCN=Cc1c(-c2ccccc2)[nH]n(-c2nc3ccccc3s2)c1=O,-81.7%
5,Cc1ccc(Cn2c(SCCN3CCCCC3)nc3c2c(=O)n(C)c(=O)n3C)cc1,-67.1%
6,Cc1cccc(OCC(O)CN2CCc3ccccc3C2)c1.Cl (stereo not shown),-0.945%
7,O=C(c1ccc(-c2ccc([N+](=O)[O-])cc2)o1)N1CCCCCCC1,-6.48%
8,CSCCC(NC(=O)COc1ccccc1)C(=O)NCCOc1ccc(C)cc1 (stereo not shown),3.41%
9,COc1ccc2nc(C)cc(Nc3ccc(N4CCOCC4)cc3)c2c1.Cl,-25.1%
10,COc1ccc(N2CCN(C(=O)c3ccc4c(=O)n(Cc5ccc6c(c5)OCO6)c(=O)[nH]c4c3)CC2)cc1,25%
11,CCCCN(CCCC)CCNC(=O)CN1C(=O)CSc2ccc(S(=O)(=O)N3CCOCC3)cc21,-3.76%
12,CC(=O)C1=C(NC(=O)c2ccc(F)cc2)CC2C1C2(C)C (stereo not shown),9.7%
13,CCN(C(=S)Nc1ccc(Oc2ccccc2)cc1)c1ccccc1,21.1%
14,Cc1ccc(S(=O)(=O)N(C)N=O)cc1,19.1%
15,O=C(Nc1ccnn1C1CCN(C/C=C/c2ccccc2)CC1)c1cccc(F)c1,-58.5%
16,Cl.N=c1n(CCN2CCCCC2)c2ccccc2n1CC(O)COc1ccccc1 (stereo not shown),-32.7%
17,Cc1sc2nc(CN3CCCC3)nc(N3CCN(S(=O)(=O)c4ccccc4)CC3)c2c1C,-19.4%
18,O=C(C[n+]1cccc(NC(=O)c2ccccc2)c1)c1cccc([N+](=O)[O-])c1.[Br-],-39.6%
19,O=C(Oc1ccc(-c2nccc(-c3ccccn3)n2)cc1)c1cccc(C(F)(F)F)c1,5.53%
20,CCOC(=O)c1nn(-c2ccccc2C)c2nc(CC(C)C)c(C#N)c(=O)n12,15.8%
21,O=Cc1c(NCc2ccccc2)c2ccccc2[nH]c1=O,12.6%
22,COc1ccc(NC(=O)CN2CCN(CC(=O)Nc3ccc(OC)c(OC)c3)CC2)cc1,-66.1%
